# FBW7 activator = human FBW7 E3 ligase activation, primary screen; 650,000 tested, 0.13% active; AlphaScreen FBW7–phospho-cyclin E peptide binding, activator screen; Q969H0; normalized activity (activation), % at 26.1 µM; in the data active = normalized activity above about 1.9%;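 also: purified mutant Fbw7 with reduced substrate affinity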
# TEAD-YAP block = TEAD-YAP interaction inhibition | HEK-TIYL cells, TEAD-Gal4/YAP UAS-luciferase luminescence | inhibition, % at 9.12 µM | 640,000 tested, 1.4% active | AID 1259422; in the data active = inhibition above about 32%
# GPR151 ag = human GPR151 activation. Q8TDV0. PathHunter beta-arrestin GPR151 cells, luminescence. activation, % at 11.2 µM. 650,000 tested, 1% active; in the data active = activation above about 4.9%
# MITF inh = human MITF inhibition, primary screen | inhibition, % at 2.6 µM | 650,000 tested, 0.91% active | O75030 | AlphaScreen MITF homodimerization, bead proximity signal | AID 1259374; in the data active = inhibition above about 50%
# Target sequence (O75030 whole entry, looked up): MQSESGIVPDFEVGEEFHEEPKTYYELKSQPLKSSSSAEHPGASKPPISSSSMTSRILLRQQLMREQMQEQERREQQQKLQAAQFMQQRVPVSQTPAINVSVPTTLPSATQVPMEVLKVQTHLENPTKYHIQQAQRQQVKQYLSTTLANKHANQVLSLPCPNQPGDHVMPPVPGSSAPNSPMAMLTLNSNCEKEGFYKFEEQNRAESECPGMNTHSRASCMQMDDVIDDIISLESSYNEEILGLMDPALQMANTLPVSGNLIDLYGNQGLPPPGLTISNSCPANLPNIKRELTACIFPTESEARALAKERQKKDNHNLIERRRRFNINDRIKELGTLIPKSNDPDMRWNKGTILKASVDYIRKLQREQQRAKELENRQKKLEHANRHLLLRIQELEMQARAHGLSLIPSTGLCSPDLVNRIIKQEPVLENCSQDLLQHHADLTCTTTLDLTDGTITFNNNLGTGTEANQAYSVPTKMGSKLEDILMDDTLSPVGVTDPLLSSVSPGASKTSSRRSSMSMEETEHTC
# GPR151 confirm = human GPR151 activation, confirmation screen; shares compounds with GPR151 ag; GPR151 PathHunter beta-arrestin cells, luminescence, 90 min; % of EA-reagent control over plate median; activation, % at 11.2 µM; 6,700 tested, under 10 active; AID 1508609;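 active = mean percent activation across replicates above the confirmation screen cutoff of 4.91%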
# GPR119 ag = counter-screen for GPR151 activators: effect on human GPR119. AID 1508611. activation, % at 11.2 µM. 6,700 tested, 0.3% active. GPR119 PathHunter beta-arrestin cells, luminescence, 90 min; 0 = compound-well median, 100 = enzyme-acceptor control. shares compounds with GPR151 ag;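 active = mean percent activation in the counterscreen above 29.09%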;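 also: counterscreen on off-target GPR119 to flag nonselective hits from the GPR151 activator screen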
# A number is an active result; . = inactive; / = no result shown; ! = not active in a repeat. In the library only some 3.5% were active in any assay of this set; here they are far more common.
SMILES,FBW7 activator,TEAD-YAP block,GPR151 ag,MITF inh,GPR151 confirm,GPR119 ag
O=C(Cn1cncn1)NN=C1c2ccccc2-c2ccccc21,.,.,5.2,.,.,.
O=C(c1ccc2c(=O)n(Cc3ccco3)c(=S)[nH]c2c1)N1CCOCC1,.,.,.,.,/,/
C[C@@H](O)CCC[C@H](O)/C=C/C1=C(C/C=C\CCCC(=O)O)C(=O)CC1,/,/,.,.,/,/
Cc1ccc(Cc2cnc(NC(=O)COc3ccc(C)cc3)s2)cc1,.,.,.,.,/,/
CC(C)COC(=O)Nc1nnc(C(C)C)s1,.,.,13.2,.,.,.
Cc1cccc2cc(CN(C(=O)c3cccnc3)C3CCCCC3)c3nnnn3c12,.,.,.,.,/,/
O=C(O)c1ccc2nc(-c3ccccc3)sc2c1,.,.,.,.,/,/
CC(C)n1nnnc1C(c1ccccc1F)N1CCN(c2ccccc2)CC1 (configuration not stated),.,.,6.0,.,.,.
Nc1ncnc2nc(SCCO)[nH]c12,.,.,7.0,.,.,.
CCCS(=O)(=O)c1ncc(Cl)c(C(=O)Nc2cccc(C)c2)n1,.,.,7.4,.,.,.
O=C(O)COc1ccc(OCc2ccccc2)cc1,.,.,.,.,/,/
Cc1nn(-c2ccc(Cl)cc2)c2sc(C(=O)Nc3ccc(C(N)=O)cc3)cc12,.,.,6.7,.,.,.
O=C1CC(=O)Nc2cc(S(=O)(=O)NCC3COc4ccccc4O3)ccc2N1 (configuration not stated),.,.,5.0,.,.,.
O=C(Nc1ccnn1C1CCN(Cc2ccccc2F)CC1)C1CCCC1,.,.,5.3,.,.,.
CCOc1ccccc1CN1CCC(n2nccc2NC(=O)C(C)(C)C)CC1,.,.,6.8,.,.,.
COc1ccccc1-n1c(SCC(=O)N2CCCC2)nc2c(sc(=S)n2-c2ccc(C)c(C)c2)c1=O,.,.,.,.,/,/
CSc1ncc(Cl)c(C(=O)Nc2ccc(C)c(C)c2)n1,.,.,9.9,.,.,.
O=C(NCCc1ccccc1)c1scc2c1CCCC2,.,.,.,.,/,/
CCC(=O)N1c2ccc(S(=O)(=O)CCC(=O)Nc3cc(C)cc(C)c3)cc2CC1C (configuration not stated),.,.,.,.,/,/
COc1ccccc1N1C(C)=CC(C)(C)N=C1SCc1c(Cl)cccc1Cl,.,.,.,.,/,/
O=C(Cn1ncc2c1-c1ccccc1OC2)N1CCN(c2ccc([N+](=O)[O-])cc2)CC1,.,.,.,.,/,/
O=C(Nc1c2c(nn1-c1ccc([N+](=O)[O-])cc1)CSC2)c1cccc(Cl)c1,.,.,.,.,/,/
O=C(NCCn1ccc2ccccc21)c1ccc(-n2cc(NC(=O)c3ccoc3)cn2)cc1,.,.,.,.,/,/
CCN1CCN(C(=O)c2cc3sccc3n2C)CC1,.,.,.,.,/,/
O=C(O)COc1ccc(N2C(=O)c3ccc(-c4nc5ccccc5c(=O)o4)cc3C2=O)cc1,.,.,7.2,.,.,.
SMILES,FBW7 activator,TEAD-YAP block,GPR151 ag,MITF inh,GPR151 confirm,GPR119 ag
O=C(O)CCC/C=C\C[C@@H]1[C@@H](/C=C/[C@@H](O)COc2cccc(C(F)(F)F)c2)[C@H](O)C[C@@H]1O,/,/,.,.,/,/
CC(C)(C)c1ccc(OCC(=O)Nc2ccc(F)cc2)cc1,.,.,.,.,/,/
N#C/C(=C\c1ccc[nH]1)C(=O)N1CCc2ccccc2C1,.,.,5.3,.,.,.
CCn1cc(C(=O)N2C[C@H](C(=O)OC)[C@@H](c3ccc(F)cc3)C2)cn1,.,.,.,.,/,/
O=C(NC1CC1)c1cnc(Nc2ccc(C(F)(F)F)cc2)s1,.,.,4.9,.,.,.
COc1ccc2c(c1)O/C(=C\c1ccc(OC)c(OC)c1)C2=O,.,.,5.5,.,.,.
COc1ccccc1N(CC(N)=O)S(C)(=O)=O,.,.,.,.,/,/
CCN(c1ccccc1)S(=O)(=O)c1nnc(NC(=O)c2ccccc2OC)s1,.,.,5.0,.,.,.
CC(C)c1ccc(N(C)S(=O)(=O)c2ccc3[nH]cc(C(=O)NCCN4CCOCC4)c(=O)c3c2)cc1,.,.,5.1,.,.,.
CSc1cccc(NC(=O)N2CCN(c3ccc(C)nn3)CC2)c1,.,.,5.6,.,.,.
CCOc1c(C)cc(-c2ncccc2O)cc1C,.,.,.,.,/,/
O=C(Nc1ccc(I)cc1)Nc1ccc2c(c1)OCO2,.,.,5.8,.,.,.
O=C(Cn1cc2c(n1)CCCCC2)N1CCc2ccccc21,.,.,5.4,.,.,.
C/C(=N/NC(=O)c1ccc(O)cc1)c1cccs1,.,.,.,.,/,/
CC(Sc1nc(-c2ccco2)nc2c1c(=O)n(C)c(=O)n2C)C(=O)O (configuration not stated),.,.,9.6,.,.,.
CCCCOc1ccc(C2C3=C(CC(C)(C)CC3=O)Nc3ccccc3N2C(=O)CC)cc1 (configuration not stated),.,.,6.7,.,.,.
CNc1nc(-c2ccc3c(c2)CCN3S(C)(=O)=O)cs1,.,.,6.8,.,.,.
COc1cc(C)c2c(c1)O/C(=C\c1ccc(OC)c(OC)c1OC)C2=O,.,.,7.5,.,.,.
C=CCOc1ccc(C(=O)N/N=C/c2ccccc2Cl)cc1,.,.,.,.,/,/
COc1ccccc1N(CCC#N)C(=O)CCl,.,.,.,.,/,/
CCc1ccc(-c2nc3cc(NC(=O)c4cccc(C)c4)ccc3o2)cc1,.,.,8.2,.,.,.
CCN(CC)CCCNC(=O)C1CC(c2ccc(F)cc2)NS(=O)(=O)N1C (configuration not stated),.,.,.,.,/,/
COc1ccc(CNS(=O)(=O)c2ccc3[nH]cc(C(=O)O)c(=O)c3c2)cc1,.,.,.,.,/,/
Cc1ccc(-c2csc3nc4c5ccccc5c(NCCOCCO)nn4c(=O)c23)cc1,.,.,8.4,.,.,.
O=C(Cn1[nH]c(=O)c2ccccc2c1=O)NCc1cccnc1,.,.,.,.,/,/
SMILES,FBW7 activator,TEAD-YAP block,GPR151 ag,MITF inh,GPR151 confirm,GPR119 ag
O=C(Nc1ccc(Cl)c(-c2nc3ccccc3o2)c1)c1ccccc1Br,.,.,5.9,.,.,.
O=C(c1nc2ccccn2c1CNCCc1cccc2ccccc12)N1CCOCC1,.,.,.,.,/,/
C=CCn1c(SC(C)C(=O)NC(N)=O)nnc1-c1ccc(C(C)(C)C)cc1 (configuration not stated),.,.,8.2,.,.,.
O=C(Nc1ccc([N+](=O)[O-])cc1)/C(=C/c1ccccc1)NC(=O)c1ccccc1,.,.,7.3,.,.,.
Cc1ncn(-c2ccc(Nc3ncc4cccc(-c5ccccc5)c4n3)cc2)n1,.,.,.,.,/,/
O=C(NCc1ccccc1)c1nn(C23CC4CC(CC(C4)C2)C3)cc1[N+](=O)[O-],.,.,5.6,.,.,.
COc1ccc2nc(C)[nH]c2c1,.,.,5.2,.,.,.
Cc1ccc(N2C(=O)C(CC(C)C)NC2=S)cc1 (configuration not stated),.,.,.,.,/,/
Cc1ccc(CN(CC(=O)O)S(=O)(=O)c2ccc(Cl)cc2)cc1,.,.,.,.,/,/
CSc1nc(N)nc(SCC(=O)c2ccccc2)c1C#N,.,.,.,.,/,/
O=C(Nc1cccc(C(F)(F)F)c1)Nc1nnc(N2CCCC2)s1,.,.,5.9,.,.,.
